Reference: PubChem BioAssay (NCI)
Values joined by “and” are separate entries in the source; they are usually repeats but may differ in a detail not shown here. Equal entries are not always repeated. About 83,000 compounds went through this panel and 20% of them were active in at least one assay; those are over-represented in the sample as a whole.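 Single-concentration screen, 48 h exposure, 96-well plates. Endpoint: percent growth. Below 10 = active.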 Active and inactive are the calls of the source.

Assays:
Test in all cases: NCI-60 one-dose screen, 48 h (100 = growth as untreated, 0 = no growth, -100 = all killed)
Conditions in all cases: 10 µM unless noted
NCI/ADR-RES ovarian = system: NCI/ADR-RES ovarian
MDA-MB-435 melanoma = system: MDA-MB-435 melanoma
SW-620 colon = system: SW-620 colon
MCF7 breast = system: MCF7 breast
HCT-116 colon = system: HCT-116 colon
HCC-2998 colon = system: HCC-2998 colon
KM12 colon = system: KM12 colon
BT-549 breast = system: BT-549 breast
T-47D breast = system: T-47D breast

Row | Structure (SMILES) | growth (NCI/ADR-RES ovarian) | growth (MDA-MB-435 melanoma) | growth (SW-620 colon) | growth (MCF7 breast) | growth (HCT-116 colon) | growth (HCC-2998 colon) | growth (KM12 colon) | growth (BT-549 breast) | growth (T-47D breast)
1 | Cc1c2ccncc2c(C)c2c1[nH]c1ccccc12 | -46.9% (active) | -89.6% (active) | -64.1% (active) | -15.9% (active) | -57% (active) | -96.8% (active) | -69.3% (active) |  | 
2 | CCC(=O)C(CC(C)[N+](C)(C)C)(c1ccccc1)c1ccccc1 (stereo unspecified) | 102% (inactive) |  | 104% (inactive) | 90.7% (inactive) | 93.6% (inactive) | 102% (inactive) | 107% (inactive) | 67.5% (inactive) | 
3 | Cn1cc(C(=O)C[n+]2ccccc2)c2ccccc21 | 100% (inactive) | 105% (inactive) | 106% (inactive) | 101% (inactive) | 97.5% (inactive) | 106% (inactive) | 91.5% (inactive) | 95.3% (inactive) | 
4 | C[C@H](O)CCC(=O)c1ccoc1 | 102% (inactive) | 112% (inactive) | 105% (inactive) | 98.6% (inactive) | 106% (inactive) | 102% (inactive) | 104% (inactive) | 118% (inactive) | 
5 | O=S1(=O)OCCO1 | 99.7% (inactive) | 98.2% (inactive) | 101% (inactive) | 98.8% (inactive) | 102% (inactive) | 110% (inactive) | 99.2% (inactive) | 117% (inactive) | 
6 | C[C@@H]1C/C=C\C(=O)O[C@H](/C=C/C#C/C=C/C(C)(C)[C@@H](O)c2cccc(O)c2Br)[C@@H](C)/C=C/[C@H](C)C[C@H](OC(N)=O)C1 | 33.5% (inactive) |  | 30.4% (inactive) | 18.6% (inactive) | 14.2% (inactive) | 28.2% (inactive) | 40.3% (inactive) | 43.8% (inactive) | 
7 | S=P(SP(=S)(c1ccccc1)c1ccccc1)(c1ccccc1)c1ccccc1 |  | 97.5% (inactive) | 99.3% (inactive) | 112% (inactive) | 109% (inactive) | 104% (inactive) | 105% (inactive) | 109% (inactive) | 103% (inactive)
8 | Cn1cc(-c2csc(-c3cn(CCCCN4CCOCC4)c4ccc(F)cc34)n2)c2cccnc21 |  |  | 19.7% (inactive) | 78.4% (inactive) | 83% (inactive) | 92.4% (inactive) | 52.5% (inactive) | 65.3% (inactive) | 
9 | COc1ccc2c(c1)C1(C)CCN(C)CC(C1)C2O (stereo unspecified) |  | 105% (inactive) | 101% (inactive) | 96% (inactive) | 97.8% (inactive) | 89.9% (inactive) | 102% (inactive) | 98.2% (inactive) | 95.2% (inactive)
10 | CN1[C@@H](CC(=O)c2ccccc2)CCC[C@H]1CC(=O)c1ccccc1 |  | 97.5% (inactive) | 112% (inactive) | 93.3% (inactive) | 101% (inactive) | 126% (inactive) | 110% (inactive) |  | 103% (inactive)
11 | CC1=C2[C@H]3OC(=O)[C@@H](C)[C@@H]3CC[C@@]2(C)C=CC1=O |  | 115% (inactive) | 108% (inactive) | 103% (inactive) | 118% (inactive) |  | 105% (inactive) |  | 109% (inactive)
12 | Cc1ccc(NC2=N[C@]34CC(=O)CC[C@]3(C)[C@H]3CC[C@]5(C)C(=O)CC[C@H]5[C@@H]3C[C@@H]4S2)c(C)c1 |  | 16.9% (inactive) | 4.35% (active) | 18.2% (inactive) | -27.3% (active) | 84.5% (inactive) | 44.5% (inactive) | 2.85% (active) | 
13 | CCCCCCCCCCCCCCCC[n+]1ccccc1 |  | -82.2% (active) and -80.6% (active) | -84.8% (active) and -29.2% (active) | -21.9% (active) and -2.32% (active) | -65% (active) and -95.5% (active) | -80.8% (active) and -60.6% (active) | -96.2% (active) and -81.6% (active) | -50.8% (active) and -73.3% (active) | 3.84% (active) and -0.991% (active)
14 | Cc1c(C)c(N)c(C)c(C)c1N |  | 107% (inactive) | 51.8% (inactive) | 46.5% (inactive) | 59.3% (inactive) | 106% (inactive) | 98.4% (inactive) | 104% (inactive) | 
15 | CN(C)[C@@H]1C(=O)C(C(N)=O)=C(O)[C@@]2(O)C(=O)C3=C(O)c4c(O)ccc(Cl)c4[C@@](C)(O)[C@H]3C[C@@H]12 |  | 99.6% (inactive) and 103% (inactive) | 101% (inactive) and 97.7% (inactive) | 94.8% (inactive) and 86.8% (inactive) | 81.4% (inactive) and 102% (inactive) | 92.2% (inactive) and 125% (inactive) | 94.7% (inactive) and 102% (inactive) | 87.6% (inactive) | 91.5% (inactive) and 97.7% (inactive)
16 | C[C@]12CC[C@H]3[C@@H](CC=C4c5nc(N)sc5CC[C@@]43C)[C@@H]1CC[C@@H]2O |  | 92.9% (inactive) | 90.1% (inactive) | 104% (inactive) | 92.1% (inactive) | 98.4% (inactive) | 102% (inactive) | 99.5% (inactive) | 92.2% (inactive)
17 | N#CC(N)c1ccccc1 (stereo unspecified) |  | 98.3% (inactive) | 103% (inactive) | 111% (inactive) | 96.4% (inactive) | 113% (inactive) | 103% (inactive) | 96.3% (inactive) | 114% (inactive)
18 | CC[C@H](C)[C@H](NC(=O)CN(C)C)C(=O)N(C)[C@H](C[C@@H](OC(C)=O)c1nc(C(=O)NC23CC(C(=O)OC)(C2)C3)cs1)C(C)C |  |  | 30.9% (inactive) | 17.9% (inactive) | 4.85% (active) | 20.4% (inactive) | 11.4% (inactive) | 14.2% (inactive) | 
19 | CCC1CCC(=O)O1 (stereo unspecified) |  | 109% (inactive) | 111% (inactive) and 106% (inactive) | 90.5% (inactive) and 105% (inactive) | 106% (inactive) and 107% (inactive) | 109% (inactive) | 99.7% (inactive) and 108% (inactive) | 116% (inactive) and 129% (inactive) | 
20 | O=NN1CCCCC1 |  | 118% (inactive) | 107% (inactive) | 90.8% (inactive) | 108% (inactive) |  | 104% (inactive) | 104% (inactive) | 
21 | CCOC(=O)c1c(SC)nc(-c2ccc(Cl)cc2)sc1=N |  |  |  | -8.27% [100 µM] (active) and 5.36% [100 µM] (active) |  |  |  |  | 
22 | NNC(=S)N/N=C(\C(=O)Nc1cccc(O)c1)C1C(=O)NC(=S)NC1=O |  |  |  | 95.1% [100 µM] (inactive) and 87.3% [100 µM] (inactive) |  |  |  |  | 
23 | C[C@]12CC[C@H]3[C@@H](C[C@@H]4SC(Nc5cccc(F)c5)=N[C@@]45CC(=O)CC[C@]35C)[C@@H]1CCC2=O |  | 35.9% (inactive) | 4.62% (active) | 4.46% (active) | -68.8% (active) | 75.5% (inactive) | 38.7% (inactive) | -8.61% (active) | 
24 | O=C(NC1=NCC[Se]1)c1ccccc1O |  | 48.3% (inactive) | 72.9% (inactive) | 51.4% (inactive) | 20.3% (inactive) | 90% (inactive) | 71.5% (inactive) | 82.1% (inactive) | 79.4% (inactive)
25 | CC[C@H](C)[C@H](NC(=O)[C@H]1CCCCN1C)C(=O)N(C)[C@H](C[C@@H](OC(C)=O)c1nc(C(=O)N[C@@H](Cc2ccccc2)C[C@H](C)C(=O)O)cs1)C(C)C |  | -10.9% (active) | 35.2% (inactive) | 14.6% (inactive) | 5.71% (active) | 13.7% (inactive) | 0.294% (active) | -37.2% (active) | 70.5% (inactive)
26 | O=S(=O)(c1ccc(O)cc1)c1ccccc1O |  | 110% (inactive) | 106% (inactive) | 104% (inactive) |  |  | 107% (inactive) |  | 102% (inactive)
27 | COc1ccc(/C=C(/C)[N+](=O)[O-])cc1OC |  | 14.8% (inactive) and 8.73% (active) | -71.8% (active) and -74.3% (active) | -16.3% (active) and 4.76% (active) | -69.8% (active) and -100% (active) | 35.9% (inactive) and 59.2% (inactive) | 49% (inactive) and 37.1% (inactive) | 60.2% (inactive) | 2.51% (active) and -36.5% (active)
28 | CC1=C(C)C(=O)O[C@@H]([C@](C)(O)[C@]2(O)CC[C@@]3(O)[C@@H]4C[C@H]5O[C@]56CC=CC(=O)[C@]6(C)[C@H]4CC[C@]23C)C1 |  |  | -37% (active) | -16.3% (active) | -4.21% (active) | -69.8% (active) | -24.2% (active) | -24.4% (active) | 
29 | O=C(O)c1ccc(=O)[nH]c1 |  | 106% (inactive) and 103% (inactive) | 105% (inactive) and 107% (inactive) | 126% (inactive) and 93.4% (inactive) | 103% (inactive) and 93.7% (inactive) | -49% (active) and 101% (inactive) | 103% (inactive) and 105% (inactive) | 89.7% (inactive) | 
